{"source": "PubChem BioAssay (Tox21)", "note": "Inconclusive results are not listed. Calls of active or inactive are those of the source. Calls come from the whole dose curve; as a rule, active = well fitted cell-killing curve with a large enough effect in the repeat runs; inconclusive = weak or mixed curves, or effect the other way; inactive = flat fitted curve, though single readings scatter. % is set by controls: 0 for no effect and ±100 for the full control effect."}
{"test": "cAMP Responsive Elements (CRE) small molecule antagonists, cell-based qHTS assay: qHTS cell viability counter screen (AID 2060913); note: nearly all actives have a fitted effect of over 40% in size", "conditions": "CRE-bla HEK293T viability, CellTiter-Glo luminescence, 5 h; series mostly up to 92.4 µM; viability change, negative = cytotoxic: at the top concentration", "how_it_was_run": "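Cytotoxicity counter screen multiplexed with the CRE-bla antagonist read: HEK293T cells in DMEM with dialyzed FBS and 25 mM HEPES were treated 3 hrs under 0.25 uM final NKH477, then viability measured by CellTiter-Glo luminescence.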"}
{"smiles": "Nc1cc(Cl)ccc1O", "viability change, negative = cytotoxic": "2.15% (inactive)"}
{"smiles": "CC(C)[C@]12CC(=O)[C@H](C)[C@H]1C2", "viability change, negative = cytotoxic": "-2.47% (inactive)"}
{"smiles": "CC1CCC(=O)O1", "note": "(stereo not given)", "viability change, negative = cytotoxic": "-0.612% (inactive)"}
{"smiles": "CNC", "Potency": "inactive"}
{"smiles": "CC(c1ccc(O)cc1)(c1ccc(O)cc1)c1ccc(O)cc1", "viability change, negative = cytotoxic": "-13.2% (inactive)"}
{"smiles": "CCCCCCC[CH2][Sn]([Cl])([Cl])[CH2]CCCCCCC", "viability change, negative = cytotoxic": "7.41% (inactive)"}
{"smiles": "CC(C)(N)Cc1ccc(Cl)cc1", "viability change, negative = cytotoxic": "-2.63% [at 42.5 µM] (inactive)"}
{"smiles": "CC(C)(O)c1cnn2c(-c3ccc(F)c(-c4c(F)cccc4C#N)c3)cnc2n1", "viability change, negative = cytotoxic": "5.01% (inactive)"}
{"smiles": "OCc1ccco1", "Potency": "inactive"}
{"smiles": "CCC1(C2=NCCN2)Cc2ccccc2O1", "note": "(stereo not given)", "viability change, negative = cytotoxic": "-0.681% [at 42.5 µM] (inactive)"}
{"smiles": "CCCCC(CC)COC(=O)c1c(Br)c(Br)c(Br)c(Br)c1C(=O)OCC(CC)CCCC", "note": "(stereo not given)", "viability change, negative = cytotoxic": "5.06% [at 42.5 µM] (inactive)"}
{"smiles": "CCCCCCCCCCCCN(C)C", "viability change, negative = cytotoxic": "0.0742% (inactive)"}
{"smiles": "ClCC(Cl)Cl", "viability change, negative = cytotoxic": "-7.41% (inactive)"}
{"smiles": "CCC(=O)C(CC(C)N(C)C)(c1ccccc1)c1ccccc1", "note": "(stereo not given)", "Potency": "inactive"}
{"smiles": "O=C/C=C/c1ccccc1", "Potency": "inactive"}
{"smiles": "CCC(=O)O[C@H]1CC[C@H]2[C@@H]3CCC4=CC(=O)CC[C@]4(C)[C@H]3CC[C@]12C", "viability change, negative = cytotoxic": "-8.08% [at 42.5 µM] (inactive)"}
{"smiles": "COC(=O)c1cncn1C(C)c1ccccc1", "note": "(stereo not given)", "viability change, negative = cytotoxic": "0.0374% [at 42.5 µM] (inactive)"}
{"smiles": "CCCC[N+](=O)[O-]", "viability change, negative = cytotoxic": "0.318% (inactive)"}
{"smiles": "NNC(=O)c1cccnc1", "viability change, negative = cytotoxic": "-4.07% (inactive)"}
{"smiles": "CCN", "viability change, negative = cytotoxic": "2.59% (inactive)"}
{"smiles": "Clc1cnc(Oc2ccc(Oc3ncc(Cl)cc3Cl)cc2)c(Cl)c1", "Potency": "inactive"}
{"smiles": "O=[N+]([O-])c1cc([As](=O)(O)O)ccc1O", "Potency": "inactive"}
{"smiles": "O=c1ssc(Cl)c1Cl", "viability change, negative = cytotoxic": "4.25% (inactive)"}
{"smiles": "Clc1cccc(Cl)c1", "Potency": "inactive"}
{"smiles": "[C-]1=CC=CC1.[Cl][Zr+2][Cl].c1cc[cH-]c1", "viability change, negative = cytotoxic": "-4.86% (inactive)"}
{"smiles": "O=C(NCNC(=O)NC1C(=O)NC(=O)N1CO)NC1C(=O)NC(=O)N1CO", "note": "(stereo not given)", "viability change, negative = cytotoxic": "-1.96% (inactive)"}
{"smiles": "COP(=O)(OC)O/C(=C\\Cl)c1cc(Cl)c(Cl)cc1Cl", "viability change, negative = cytotoxic": "-13.9% (inactive)"}
{"smiles": "Cc1c(Cl)c(=O)oc2cc(OP(=O)(OCCCl)OCCCl)ccc12", "viability change, negative = cytotoxic": "-0.131% [at 42.5 µM] (inactive)"}
{"smiles": "S=C=S", "viability change, negative = cytotoxic": "6.15% (inactive)"}
{"smiles": "O=C(N[C@H]1CN2CCC1CC2)c1cc2ccoc2cn1", "viability change, negative = cytotoxic": "1.66% (inactive)"}
{"smiles": "OC(Cc1ccccc1Cl)(Cn1[nH]cnc1=S)C1(Cl)CC1", "note": "(stereo not given)", "viability change, negative = cytotoxic": "-0.319% (inactive)"}
{"smiles": "Cl/C=C/CCl", "viability change, negative = cytotoxic": "0.0529% (inactive)"}
{"smiles": "CCCCS(=O)(=O)Cl", "viability change, negative = cytotoxic": "4.91% (inactive)"}
{"smiles": "C#CCN1C(=O)COc2cc(F)c(N3C(=O)C4=C(CCCC4)C3=O)cc21", "viability change, negative = cytotoxic": "-3.66% (inactive)"}
{"smiles": "Cc1cc(Cl)ccc1N", "Potency": "inactive"}
{"smiles": "NC(=O)CCl", "viability change, negative = cytotoxic": "-0.404% (inactive)"}
{"smiles": "CCC(C)(C)c1ccc(O)cc1", "Potency": "inactive"}
{"smiles": "Cc1cc(Cl)ccc1N=CN(C)C", "Potency": "inactive"}
{"smiles": "CN(C)CCC#N", "Potency": "inactive"}
{"smiles": "O=NN1CCNCC1", "viability change, negative = cytotoxic": "-7.15% (inactive)"}
